PubChem BioAssay AID588475 (Sanford-Burnham Center for Chemical Genomics, 2011)
Hit rate of the full screen: of about 350,000 compounds, about 2,100 (0.6%) were called active. For the sample, actives were picked, then their nearest neighbours and some compounds at random. Values without a mark were called inactive.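 The calls were made as follows: active = inhibition of the ligand-induced calcium signal above about 50% at the single tested concentration (limit read from the data); inactive = the rest.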

Test: antagonists of CRF-BP/CRF-R2 complex, primary screen, cell-based, HEK293, calcium dye fluorescence, uHTS (AID 588475)
Conditions: CRF-induced calcium fluorescence, at 11.8 µM, hits give high values

Compound	inhibition
O=C(CN1CCOC1=O)N1CCCC(Nc2ccc(F)c(F)c2)C1 (stereo unspecified)	0.32%
Cc1cnc(C(=O)N2CCCC(N3CCN(c4ccccc4F)CC3)C2)cn1 (stereo unspecified)	14.5%
O=C(CN1C(=O)CC(c2ccccc2)=Nc2ccccc21)NC1CCCCC1	3.75%
Cc1ccc(C(=O)Nc2nnc(C3=COCCO3)o2)cc1C	51.4% (active)
CCCCn1c(N)c(N(CC(C)C)C(=O)CN(C)S(=O)(=O)c2ccc(F)cc2)c(=O)[nH]c1=O	-2.99%
Cc1ccccc1N1CCN(C2CCCN(C(=O)c3ocnc3C)C2)CC1 (stereo unspecified)	1%
CC1CCc2[nH]c3ccc(C(=O)N(C)CC(=O)Nc4cccc(F)c4)cc3c2C1 (stereo unspecified)	104% (active)
Cc1ccc(OCC(=O)Nc2ccccc2C(=O)NC2CC2)cc1C	0.16%
Cc1ccc(NC(=O)Cn2sc3ccccc3c2=O)cc1	3.99%
COc1cccc(CNC(=O)CCC2CCCN(C(=O)c3ccc(F)c(Cl)c3)C2)c1 (stereo unspecified)	6.37%
COc1ccc(-n2nnnc2SCC(=O)c2ccc(OC)c(OC)c2)cc1	51.1% (active)
Cn1c(SCC(=O)N2CCCCC2)nc2c(c1=O)SCC2	-10.6%
CC(C)OP(=O)(OC(C)C)C(Nc1ccccc1)c1cccc([N+](=O)[O-])c1 (stereo unspecified)	-23.4%
CCc1ccc(C(=O)NC(=S)Nc2ccccc2N2CCOCC2)cc1	125% (active)
Cc1ccc(S(=O)(=O)NC(=O)c2cccc(C)c2)cc1	-9.88%
Cc1cc(=O)n2nc(N3CCC(C(=O)Nc4c(F)c(F)c(F)c(F)c4F)CC3)sc2n1	88.8% (active)
O=C(Nc1cc(-c2ccccc2)nn1-c1ccccc1F)c1ccc([N+](=O)[O-])cc1	-5.97%
CCOC(=O)N1CCN(S(=O)(=O)c2cc3c(cc2C)NC(=O)CO3)CC1	-1.54%
CCC(C)[C@H](NC(=O)N1CCn2c1nc1ccccc12)C(=O)NCc1ccc(OC)cc1 (stereo partly specified)	52.2% (active)
COc1cccc(NC(=S)C(C#N)=C2N(C)c3ccccc3N2C)c1	79.1% (active)
COc1ccc(Cn2c(O)c(/C=C3/C=CC=N3)c(=O)[nH]c2=O)cc1	0.93%
Cc1nc2sc(C(c3ccco3)N3CCC4(CC3)OCCO4)c(O)n2n1 (stereo unspecified)	11.4%
COC(=O)c1ccc(COc2ccc(C#N)cc2)o1	10.2%

Compound	inhibition
CCOc1cc(/C=N/NC(=O)OC)ccc1OCCSc1ccc(Cl)cc1	-13.1%
Cc1ccnc(N2CCCC(C(=O)NC3CC3)C2)n1 (stereo unspecified)	50.4% (active)
COC(=O)c1nc2n(n1)C(c1ccc([N+](=O)[O-])cc1)C(C(=O)Nc1ccc(Cl)cc1)=C(C)N2 (stereo unspecified)	56.3% (active)
COC(=O)c1ccccc1NS(=O)(=O)c1ccc2[nH]c(=O)[nH]c2c1	17.7%
CN(C)CCCN(Cc1cc2cc3c(cc2[nH]c1=O)OCCO3)C(=O)NC1CCCCC1	-6.7%
O=C(Nc1ccccc1N1CCOCC1)c1ccncc1	4.16%
COc1cc(/C=C(/NC(=O)c2ccc(Cl)cc2Cl)C(=O)O)cc(OC)c1OC	-5.5%
OCC1OC(n2cnc3c(N4CCCC4)ncnc32)C(O)C1O (stereo unspecified)	-7.64%
Cc1cc(NC(=O)CN2C(=O)NC(CCc3ccccc3)C2=O)no1 (stereo unspecified)	5.91%
O=C(CCC(=O)c1ccccc1)NCc1cccc(C(F)(F)F)c1	-4.39%
O=C(N/N=C/c1cccc2cccnc12)[C@H]1C[C@@H]1c1ccccc1	-18.3%
COc1ccc(OC)c(CNC(=O)Cn2nc(C)c3c(C)n(-c4ccc(C)cc4)nc3c2=O)c1	9.58%
Cc1ccc(C(=O)Nc2ncccc2C)cc1S(=O)(=O)N1CCOCC1	-0.48%
Cc1cc(C)c2nc3nc(C)cc(C)c3c(N)c2c1	90.7% (active)
COc1ccccc1C(=O)Nc1ccc(C)c(S(=O)(=O)N2CCCCC2)c1	-0.27%
CC(=O)NNC1=Nc2ccccc2N(C)C(C)C1 (stereo unspecified)	19%
COc1ccc2nc(N3C(=O)C(O)=C(C(=O)c4ccco4)C3c3ccco3)sc2c1 (stereo unspecified)	3.47%
CCc1nn(CCCC(=O)NCc2ccc(C)cc2)c(=O)c2cc3occc3n12	-4.08%
CC(C)(C)NC(=O)Cn1cnc([N+](=O)[O-])n1	4.8%
Cc1ccsc1/C=N/NC(=O)Cc1cc(=O)[nH][nH]1	14.1%
CC(=O)Oc1c(C(=O)c2nnc(C)o2)c(=O)n(Cc2ccccc2)c2ccccc12	-18.6%
S=c1[nH]nc(-c2ccc(Cl)cc2)n1CC1CCCO1 (stereo unspecified)	19%
Cc1ccc(CNC(=O)c2cc(-c3ccccc3C)n(CC3CC(c4cccc([N+](=O)[O-])c4)=NO3)n2)cc1 (stereo unspecified)	78.1% (active)

Compound	inhibition
Cc1cc(-c2nnc(SCC(=O)Nc3ccc(S(N)(=O)=O)cc3)n2N)n[nH]1	9.63%
CCOC(=O)C(C)N(c1ccccc1Cl)S(C)(=O)=O (stereo unspecified)	-3.83%
C=CCSc1nnc(N2C(=O)C(O)=C(C(=O)c3ccco3)C2c2ccc(F)cc2)s1 (stereo unspecified)	17.8%
COC(=O)Cn1cnc2scc(-c3ccc(C)c(C)c3)c2c1=O	0.19%
Cc1ccc(C(=O)c2coc3ccc(O)c(CN(C)C)c23)cc1	-15.4%
CC(C)C(NS(=O)(=O)c1cccs1)C(=O)Nc1nc(C(C)(C)C)cs1 (stereo unspecified)	7.44%
CN1CCN(CC(=O)C23CC4CC(CC(C4)C2)C3)CC1	7.99%
O=C(CC1N=C2c3ccccc3N=C(SCc3ccccc3Cl)N2C1=O)NCc1ccco1 (stereo unspecified)	89.4% (active)
CNC(=O)C[C@H]1C(=O)N(Cc2ccccc2)C[C@@H]1CSC	-10.7%
CCOc1ccc(N(CC(=O)Nc2ccccc2F)S(=O)(=O)c2c(C)[nH]c(=O)[nH]c2=O)cc1	-6.15%
OC(C#CCN1CCOCC1)(c1ccccc1)C1CCCCC1 (stereo unspecified)	-6%
CCOC(=O)c1nnn(-c2nonc2-n2cccc2)c1CN1CCC(C(=O)OCC)CC1	17.9%
S=c1[nH]ccn1-c1ccc(Cl)cc1	-16.2%
CC1(C)C/C(=N/Nc2ccc([N+](=O)[O-])cc2[N+](=O)[O-])C(C)(C)O1	-6.77%
CCCn1nc(Oc2nc(NC(C)C)nc(N(C)C)n2)ccc1=O	2.18%
Cc1c(OC(C)C(=O)NCC2CCC(C(=O)O)CC2)ccc2c1oc(=O)c1ccccc12 (stereo unspecified)	4.13%
Cc1ccc(SC(CC(=O)c2ccc(C(C)(C)C)cc2)C(=O)O)cc1 (stereo unspecified)	-15.1%
COc1cccc(NC(=O)c2cc(S(=O)(=O)N3CCc4ccccc43)cn2C)c1	82.7% (active)
COc1ccc(Cl)cc1NC(=O)CNc1ccccc1F	61.7% (active)
COc1ccc(NC(=O)C(=O)NCC(=O)Nc2cccc(C(F)(F)F)c2)cc1	55.4% (active)
COc1ccc(S(=O)(=O)N2CCc3ccccc32)cc1C(=O)Nc1cc(S(C)(=O)=O)ccc1Cl	2.64%
CN(C)/C(=N\OC(=O)c1ccccc1)c1nonc1N	28.8%
CC(O)c1ccc(OCCN(C)c2ccccn2)cc1 (stereo unspecified)	-5.71%

Compound	inhibition
COc1cc(C2C(C(=O)Nc3ccc(F)cc3)=C(C)Nc3nc(CCCO)nn32)cc(OC)c1OC (stereo unspecified)	5.65%
CCc1nc2ccccc2n(CCOCCOCCn2c(=O)c(CC)nc3ccccc32)c1=O	-9.64%
CCS(=O)(=O)C1=NSC2=NC(=O)/C(=C\c3cc(C)n(-c4cccc(OC)c4)c3C)C(=N)N21	81.8% (active)
Cc1cc(=O)oc2c(C(=O)c3ccccc3)c(OCC(N)=O)ccc12	21.9%
O=C(COC(=O)c1ccc(N2CCCC2=O)cc1)c1ccc(OC(F)F)cc1	4.33%
Cc1cccc(-c2nc(CS(=O)CC(=O)NC(C)CCc3ccccc3)c(C)o2)c1 (stereo unspecified)	-5.77%
COCCN1CCn2c(nc3cc(NS(C)(=O)=O)ccc32)C1	-7.04%
CCOc1ccc(NC(=S)NC(=O)/C=C/c2ccc(OC)cc2)c([N+](=O)[O-])c1	-8%
COc1ccc(CCN=C2SCC(=O)N2Cc2ccccc2)cc1OC	7.2%
COC(=O)Nc1ncc(CN2C(=O)c3ccccc3C2=O)s1	-1.89%
O=C(Nc1nnc(C2=COCCO2)o1)c1ccc([N+](=O)[O-])s1	-4.65%
O=S(=O)(Nc1cc(Cl)ccc1N1CCOCC1)c1ccccc1Cl	3.16%
CCCOc1ccc(CNC(=O)C2CCN(c3nn4c(=O)cc(C)nc4s3)CC2)cc1	4.13%
COc1cc(OC)cc(C(=O)N[C@H](C(=O)OCC(=O)NC(C)c2ccccc2)C(C)C)c1 (stereo partly specified)	-108%
COCCn1c(C)cc(C(=O)CSc2nc3ccccc3c(=O)n2C(C)COC)c1C (stereo unspecified)	25.5%
CN(c1ccc(C(=O)NCCC2=CCCCC2)cc1)S(C)(=O)=O	3.31%
Cc1cc([N+](=O)[O-])ccc1NCc1cccc([N+](=O)[O-])c1	34.2%
CCCc1nc2c(C)cc(-c3nc4ccccc4n3C)cc2n1Cc1ccc(-c2ccccc2C(=O)O)cc1	17.1%
O=C(OCC(=O)N1CCc2ccccc21)c1ccc([N+](=O)[O-])cc1	-3.17%
CCOc1ccc(NC(=O)Nc2cc(C)ccc2OC)cc1	54.1% (active)
COc1ccccc1N(C)C(=O)c1cc(S(=O)(=O)N2CCc3ccccc32)cn1C	-4.87%
FC(F)(F)Oc1ccc(NC(=S)NCc2ccccc2)cc1	44.6%
